Experiments:
[1] = target: Tyrosine-protein kinase SYK (Homo sapiens) (UniProt P43405); settings: at 1 µM
[2] = target: T1, Tyrosine-protein kinase Tec (Homo sapiens) (UniProt P42680); settings: at 0.1 µM
T1 sequence (whole entry): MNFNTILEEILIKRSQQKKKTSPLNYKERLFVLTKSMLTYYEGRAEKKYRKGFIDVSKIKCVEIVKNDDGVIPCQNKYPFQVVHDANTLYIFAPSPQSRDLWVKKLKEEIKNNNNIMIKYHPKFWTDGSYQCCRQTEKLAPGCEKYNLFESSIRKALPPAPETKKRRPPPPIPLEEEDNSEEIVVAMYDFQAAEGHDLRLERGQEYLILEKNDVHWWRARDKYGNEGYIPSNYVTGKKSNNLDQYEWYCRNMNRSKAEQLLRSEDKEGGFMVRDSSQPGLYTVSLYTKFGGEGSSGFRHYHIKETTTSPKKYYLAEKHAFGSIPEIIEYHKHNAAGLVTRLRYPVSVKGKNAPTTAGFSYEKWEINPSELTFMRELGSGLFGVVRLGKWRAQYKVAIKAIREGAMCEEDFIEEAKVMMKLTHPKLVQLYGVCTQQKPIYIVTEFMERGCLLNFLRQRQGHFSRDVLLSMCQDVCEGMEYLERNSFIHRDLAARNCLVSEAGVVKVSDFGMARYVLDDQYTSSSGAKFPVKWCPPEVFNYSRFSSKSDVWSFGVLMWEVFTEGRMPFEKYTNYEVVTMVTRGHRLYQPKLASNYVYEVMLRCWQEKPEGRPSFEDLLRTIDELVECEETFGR

[3] = target: T1, Tyrosine-protein kinase Tec (Homo sapiens); settings: at 1 µM
[4] = target: Angiopoietin-1 receptor (Homo sapiens) (UniProt Q02763); settings: at 0.1 µM
Sequence of Angiopoietin-1 receptor (Homo sapiens) (Q02763 whole entry): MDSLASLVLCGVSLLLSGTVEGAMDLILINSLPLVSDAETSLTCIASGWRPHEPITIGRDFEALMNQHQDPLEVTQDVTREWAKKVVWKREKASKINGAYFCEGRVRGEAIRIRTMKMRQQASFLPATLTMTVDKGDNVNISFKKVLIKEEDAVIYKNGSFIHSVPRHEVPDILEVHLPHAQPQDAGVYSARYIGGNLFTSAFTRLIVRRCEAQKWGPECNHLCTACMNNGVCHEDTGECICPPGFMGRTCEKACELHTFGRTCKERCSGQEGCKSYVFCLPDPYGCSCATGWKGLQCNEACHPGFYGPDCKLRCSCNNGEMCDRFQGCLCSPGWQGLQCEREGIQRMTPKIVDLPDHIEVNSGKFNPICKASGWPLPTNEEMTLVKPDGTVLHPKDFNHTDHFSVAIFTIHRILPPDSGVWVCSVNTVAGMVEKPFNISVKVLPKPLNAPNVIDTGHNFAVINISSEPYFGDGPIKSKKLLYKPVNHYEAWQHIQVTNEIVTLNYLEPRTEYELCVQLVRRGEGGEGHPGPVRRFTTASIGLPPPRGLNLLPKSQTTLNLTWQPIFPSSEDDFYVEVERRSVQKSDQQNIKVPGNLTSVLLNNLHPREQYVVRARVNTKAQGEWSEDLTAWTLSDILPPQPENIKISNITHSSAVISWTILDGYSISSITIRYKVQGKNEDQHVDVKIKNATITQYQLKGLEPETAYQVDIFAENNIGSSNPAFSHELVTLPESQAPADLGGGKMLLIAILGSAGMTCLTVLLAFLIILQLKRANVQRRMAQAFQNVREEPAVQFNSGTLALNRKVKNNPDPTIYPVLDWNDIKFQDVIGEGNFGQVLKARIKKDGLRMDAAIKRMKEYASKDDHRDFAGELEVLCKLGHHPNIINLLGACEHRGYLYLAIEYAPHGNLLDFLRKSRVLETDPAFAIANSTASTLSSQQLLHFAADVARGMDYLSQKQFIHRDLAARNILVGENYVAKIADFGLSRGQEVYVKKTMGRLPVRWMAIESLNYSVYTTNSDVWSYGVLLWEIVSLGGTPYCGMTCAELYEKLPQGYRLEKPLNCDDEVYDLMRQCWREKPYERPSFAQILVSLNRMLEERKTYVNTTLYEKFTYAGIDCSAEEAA

[5] = target: Angiopoietin-1 receptor (Homo sapiens) (UniProt Q02763); settings: at 1 µM
[6] = target: T2, Non-receptor tyrosine-protein kinase TNK1 (Homo sapiens) (UniProt Q13470); settings: at 0.1 µM
T2 sequence (whole entry): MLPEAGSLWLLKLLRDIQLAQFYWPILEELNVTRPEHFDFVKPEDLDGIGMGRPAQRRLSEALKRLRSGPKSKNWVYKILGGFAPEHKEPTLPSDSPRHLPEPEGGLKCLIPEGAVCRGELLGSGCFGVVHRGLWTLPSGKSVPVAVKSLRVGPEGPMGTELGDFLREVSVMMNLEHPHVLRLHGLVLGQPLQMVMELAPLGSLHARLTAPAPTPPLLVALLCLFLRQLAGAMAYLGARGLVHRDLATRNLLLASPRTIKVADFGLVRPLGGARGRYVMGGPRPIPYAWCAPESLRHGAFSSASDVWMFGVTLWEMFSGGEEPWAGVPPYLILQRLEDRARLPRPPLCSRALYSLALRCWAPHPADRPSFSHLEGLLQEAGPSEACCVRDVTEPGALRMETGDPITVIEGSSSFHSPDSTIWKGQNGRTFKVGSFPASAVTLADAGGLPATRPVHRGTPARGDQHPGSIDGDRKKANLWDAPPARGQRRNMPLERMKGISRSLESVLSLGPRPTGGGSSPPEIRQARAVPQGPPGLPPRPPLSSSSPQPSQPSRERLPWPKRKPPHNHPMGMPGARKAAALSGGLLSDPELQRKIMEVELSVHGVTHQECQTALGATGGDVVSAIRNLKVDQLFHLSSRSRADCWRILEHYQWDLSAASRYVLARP

[7] = target: T2, Non-receptor tyrosine-protein kinase TNK1 (Homo sapiens); settings: at 1 µM
[8] = target: Activated CDC42 kinase 1 (Homo sapiens) (UniProt Q07912); settings: at 0.1 µM
Sequence of Activated CDC42 kinase 1 (Homo sapiens) (Q07912 whole entry, looked up): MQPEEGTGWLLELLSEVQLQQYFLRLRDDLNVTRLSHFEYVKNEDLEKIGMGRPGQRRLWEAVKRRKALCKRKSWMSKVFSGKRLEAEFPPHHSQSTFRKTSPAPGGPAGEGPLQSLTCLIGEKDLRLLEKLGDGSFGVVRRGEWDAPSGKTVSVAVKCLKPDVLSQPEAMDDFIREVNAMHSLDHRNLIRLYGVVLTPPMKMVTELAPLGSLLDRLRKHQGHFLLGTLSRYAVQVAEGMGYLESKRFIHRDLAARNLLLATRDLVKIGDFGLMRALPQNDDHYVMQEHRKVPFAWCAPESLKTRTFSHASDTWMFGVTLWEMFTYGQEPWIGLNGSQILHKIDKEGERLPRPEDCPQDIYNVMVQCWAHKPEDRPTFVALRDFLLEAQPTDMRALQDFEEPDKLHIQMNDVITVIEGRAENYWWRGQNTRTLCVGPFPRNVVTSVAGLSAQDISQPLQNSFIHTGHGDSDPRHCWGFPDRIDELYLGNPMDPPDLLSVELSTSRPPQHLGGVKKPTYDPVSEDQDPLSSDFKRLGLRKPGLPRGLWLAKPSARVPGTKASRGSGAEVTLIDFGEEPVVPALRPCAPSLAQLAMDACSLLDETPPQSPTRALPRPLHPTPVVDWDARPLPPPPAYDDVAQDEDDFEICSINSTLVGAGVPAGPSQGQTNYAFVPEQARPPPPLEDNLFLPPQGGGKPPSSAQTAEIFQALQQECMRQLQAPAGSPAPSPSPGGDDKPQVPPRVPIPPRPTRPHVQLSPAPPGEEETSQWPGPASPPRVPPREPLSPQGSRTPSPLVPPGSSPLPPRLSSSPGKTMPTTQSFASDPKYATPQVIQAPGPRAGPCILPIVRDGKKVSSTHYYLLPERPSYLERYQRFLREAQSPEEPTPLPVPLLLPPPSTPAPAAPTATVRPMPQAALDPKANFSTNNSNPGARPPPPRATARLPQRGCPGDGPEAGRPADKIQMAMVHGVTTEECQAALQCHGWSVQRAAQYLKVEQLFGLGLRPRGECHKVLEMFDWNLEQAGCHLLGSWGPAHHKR

[9] = target: Activated CDC42 kinase 1 (Homo sapiens) (UniProt Q07912); settings: at 1 µM
[10] = target: High affinity nerve growth factor receptor (Homo sapiens) (UniProt P04629); settings: at 0.1 µM;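 further: each value is a mean of replicate percent inhibition readings against TRKA kinase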
Sequence of High affinity nerve growth factor receptor (Homo sapiens) (P04629 33-796 limits assumed): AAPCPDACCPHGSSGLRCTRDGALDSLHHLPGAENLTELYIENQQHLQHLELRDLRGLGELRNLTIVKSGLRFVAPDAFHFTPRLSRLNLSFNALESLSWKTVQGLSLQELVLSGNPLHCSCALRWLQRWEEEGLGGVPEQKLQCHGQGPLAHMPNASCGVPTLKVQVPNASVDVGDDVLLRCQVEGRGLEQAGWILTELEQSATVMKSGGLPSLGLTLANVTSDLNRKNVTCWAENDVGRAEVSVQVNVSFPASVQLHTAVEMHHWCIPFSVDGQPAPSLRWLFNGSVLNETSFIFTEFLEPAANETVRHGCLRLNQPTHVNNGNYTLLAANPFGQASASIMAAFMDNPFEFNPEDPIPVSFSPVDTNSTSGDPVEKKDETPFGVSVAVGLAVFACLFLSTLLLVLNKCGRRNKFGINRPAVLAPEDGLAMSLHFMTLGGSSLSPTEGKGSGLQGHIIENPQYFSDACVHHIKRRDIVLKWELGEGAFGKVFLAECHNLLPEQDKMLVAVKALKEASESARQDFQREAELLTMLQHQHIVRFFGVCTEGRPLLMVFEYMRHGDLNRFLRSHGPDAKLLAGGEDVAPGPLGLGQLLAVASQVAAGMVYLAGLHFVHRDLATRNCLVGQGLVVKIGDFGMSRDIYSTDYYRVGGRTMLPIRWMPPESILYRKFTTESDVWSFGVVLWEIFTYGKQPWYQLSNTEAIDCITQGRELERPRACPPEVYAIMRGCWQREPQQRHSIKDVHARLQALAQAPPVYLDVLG

| SMILES | inhibition [1] | inhibition [2] | inhibition [3] | inhibition [4] | inhibition [5] | inhibition [6] | inhibition [7] | inhibition [8] | inhibition [9] | inhibition [10] |
| --- | --- | --- | --- | --- | --- | --- | --- | --- | --- | --- |
| C#Cc1cccc(Nc2ncnc3ccc(OCCCCNCCS(C)(=O)=O)cc23)c1 | 0.39% | 5.96% | 9.84% | 5.13% | 12.5% | 2.31% | 20.9% | 2.03% | 7.01% | 2.95% |
| Fc1ccc(-c2ncn(C3CCNCC3)c2-c2ccnc(Oc3ccc(F)c(F)c3)n2)cc1 | -2.3% | -2.35% | 0.11% | 0.38% | 3.09% | 0.22% | 4.28% | -0.47% | -0.07% | 2.3% |
| NC(=O)c1cc(-c2ccncc2)cc(-c2ccccc2)c1N | 1.64% | 18.5% | 58.7% | 3.02% | 6.28% | 1.93% | 6.5% | 1.25% | 7.25% | 1.66% |
| COc1cc(Nc2ncc3c(C)nc(-c4cccc(C(F)(F)F)c4)n3n2)cc(OC)c1OC | -2.22% | 3.55% | 16.9% | 2.15% | 6.29% | 15.2% | 48.8% | 0.75% | 3.69% | 2.69% |
| CN(C)CCOc1ccc(-c2cc(-c3ccc4c(c3)CCC4=NO)c(-c3ccncc3)o2)cc1 | 0.74% | 0.39% | 1.01% | 0.77% | 11.6% | 2.33% | 20.8% | -1.03% | 0.17% | -1.52% |
| COc1cc(N2CCN(C(C)C)CC2)ccc1Nc1nc(Nc2ccc(F)cc2C(=O)NC[C@@H](O)CO)c2cc[nH]c2n1 | -2.57% | 1.33% | 1.93% | 2.59% | 6.08% | 14.7% | 60.5% | 3.26% | 9.35% | 3.81% |
| c1ccc(-c2n[nH]cc2-c2ccnc(-c3ccc(OCCN4CCOCC4)cc3)c2)nc1 | -0.16% | 3.84% | 4.59% | 4.66% | 7.13% | 0.24% | -5.31% | 5.48% | 5.14% | -3.86% |
| COc1ccc(C2=C(N3CCc4ccccc43)C(=O)NC2=O)cc1 | 2.15% | 5.51% | 6.81% | 2.29% | 3.07% | 4.3% | 13.9% | 1.51% | 2.14% | 5.01% |
| CCS(=O)(=O)c1ccc(OC)c(Nc2ncc(-c3cccc(-c4ccccc4F)c3)o2)c1 | 1.23% | 2.94% | 12.7% | 3.06% | 19% | 14.1% | 61.8% | 1.02% | 7.85% | 6.39% |
| O=C(Nc1n[nH]c2nc(-c3ccc(O)cc3)c(Br)cc12)C1CC1 | 0.18% | 6.51% | 14.4% | 5.98% | 26.2% | 4.45% | 20.4% | 1.69% | 3.9% | 4.06% |
| NCc1ccc(-n2c(-c3nonc3N)nc3cnccc32)cc1 | -0.51% | 4.69% | 4.95% | 2.68% | 3.28% | 5.04% | 3.5% | 1.93% | 5.77% | 1.82% |
| c1ccc(Oc2ccc(Nc3ncc(-c4ccccc4)o3)cc2)cc1 | 2.28% | 2.6% | 2.98% | 0.12% | 1.44% | 0.99% | 3.43% | 0.99% | 2.91% | 1.43% |
| C/C(Nc1ccc(S(N)(=O)=O)cc1)=C1/C(=O)Nc2ccccc21 | 0.6% | -1.54% | -2.14% | 0.44% | 2.44% | -3.91% | 9.56% | -1.14% | 0.65% | 4.48% |
| Cc1nnc(-c2ccc(C)c(-c3ccc(C(=O)NCc4ccc(Cl)cc4)cc3)c2)o1 | -1% | 0.01% | 0.03% | 4.45% | 6.89% | 0.68% | 5.31% | 0.65% | 0.3% | 2.65% |
| NC(=O)Cc1ccccc1Oc1nccc(-c2c(-c3ccc(F)cc3)ncn2C2CCNCC2)n1 | -0.38% | 4.14% | 4.45% | 3.62% | 4.3% | -0.61% | -3.16% | 1.43% | 2.74% | -0.18% |
| COc1cccc(-n2cnc3c(N/N=C/c4ccncc4)ncnc32)c1 | -1.09% | -2.49% | 5.03% | -0.9% | 9.67% | 1.98% | 19.3% | 0.06% | 3.07% | -1.67% |
| Fc1ccc(-c2ncn(C3CCNCC3)c2-c2ccnc(Oc3ccc(Oc4ccccc4)cc3)n2)cc1 | 3.37% | 7.61% | 3.11% | 3.79% | 4.32% | 2.72% | 0.92% | 0.73% | 1.8% | 3.4% |

| SMILES | inhibition [1] | inhibition [2] | inhibition [3] | inhibition [4] | inhibition [5] | inhibition [6] | inhibition [7] | inhibition [8] | inhibition [9] | inhibition [10] |
| --- | --- | --- | --- | --- | --- | --- | --- | --- | --- | --- |
| NS(=O)(=O)c1ccc(N/N=C2\C(=O)Nc3ccc(-c4cnco4)cc32)cc1 | -1.05% | -1.76% | 4.09% | 3.92% | 4.65% | 9.41% | 44.4% | -0.82% | 0.92% | 4.49% |
| N#Cc1ccc(Oc2nccc(-c3c(-c4ccc(F)cc4)ncn3C3CCNCC3)n2)cc1 | -3.55% | 2.34% | 5.61% | 3.13% | 8.62% | -0.15% | 2.6% | 0.82% | 2.05% | 2.46% |
| COc1cc2ncn(-c3cc(OCc4ccccc4C(F)(F)F)c(C(C)=O)s3)c2cc1OC | -5.75% | -0.08% | 5.16% | 1.54% | 8.41% | 0.64% | 23.6% | 1.52% | 3.29% | 2.3% |
| NS(=O)(=O)c1ccc(Nc2cc(-c3ccc(O)c(F)c3)n[nH]2)cc1 | -1.99% | -1.66% | 0.4% | 2.97% | 21.7% | -4.31% | 24.3% | -1.31% | -1.02% | 5.68% |
| O=C(Nc1n[nH]c2cc(-c3ccccc3)ccc12)C1CC1 | 1.22% | 7.27% | 16.4% | 1.86% | 3.48% | 3.15% | 7.79% | 0.74% | 3.97% | 2.59% |
| CCC(=O)Nc1ccc(C)c(-c2ccc(C(=O)NCC3CC3)cc2)c1 | 0.67% | 3.13% | 2.28% | 4.73% | 6.22% | -0.12% | 6.35% | 0.66% | 1.34% | 2% |
| NC(=O)c1ccc(Oc2nccc(-c3c(-c4ccc(F)cc4)ncn3C3CCNCC3)n2)cc1 | 2.71% | 8.39% | 6.14% | 5.16% | 6.4% | 4.4% | 4.01% | 0.55% | 1.67% | 2.53% |
| CN(C)CCCNc1nccc(-c2c(-c3ccc(F)cc3)nn3cc(C(F)(F)F)ccc23)n1 | -0.03% | -0.2% | 1.41% | 5.61% | 9.58% | 1.15% | 0.39% | 0.85% | 1.33% | 4.23% |
| Fc1ccc(-c2ncn(CCCN3CCOCC3)c2-c2ccncc2)cc1 | -1.02% | -0.04% | 2.36% | 1.37% | 1.99% | 0.29% | -6.97% | -0.82% | -1.72% | -2.6% |
| CS(=O)(=O)CCNCc1cc(-c2cc3c(Nc4ccc(OCc5cccc(F)c5)c(Cl)c4)ncnc3s2)cs1 | 1.7% | 7.25% | 7% | 8.64% | 10.7% | 1.8% | 6.39% | 1.66% | 5.79% | 2.34% |
| CN(C)c1ccc2c(c1)/C(=C/Nc1ccc(S(N)(=O)=O)cc1)C(=O)N2 | 0.31% | 1.4% | 2.35% | 1.03% | 5.59% | 0.71% | 5.7% | 0.14% | 1.79% | 6.93% |
| CN1CCN(CCCNc2nc3ccc(Oc4ccc(NC(=O)Nc5cc(C(F)(F)F)ccc5F)cc4)cc3[nH]2)CC1 | 0.86% | 0.68% | 5.07% | 9.94% | 53.8% | -0.25% | 4.81% | 2.56% | 5.75% | 2.88% |
| COc1cc(Nc2ncc(-c3ccccc3)o2)cc(OC)c1OC | -1.68% | -2.02% | 4.55% | 0.66% | 5.14% | 4.15% | 28.4% | 0% | 0.48% | 3.35% |
| COc1cc2ncn(-c3cc(OCc4cccs4)c(C(N)=O)s3)c2cc1OC | 0.32% | -0.38% | 2.67% | 4.44% | 27.3% | 10.4% | 53.9% | 3.84% | 9.04% | -0.38% |
| Cc1ccc(NC(=O)c2ccoc2)cc1-c1ccc(C(=O)NCC2CC2)cc1 | -2.99% | 0.28% | 3.18% | 1.56% | 3.38% | 0.21% | 5.38% | 0.62% | 0.64% | 2.04% |
| O=C(NCC1CC1)c1ccc(-c2cccc(C(=O)NC3CC3)c2)cc1 | -1.45% | 2.57% | 6.01% | 2.21% | 6.47% | 1.89% | -2.48% | 0.86% | 1.39% | 4.07% |
| NC(=O)c1cc(-c2ccc(F)cc2)cc(-c2ccncc2)c1N | 1.28% | 2.88% | 5.71% | 4.39% | 3.08% | 3.42% | 7.48% | 0.31% | -0.36% | 2.33% |
